Laboratory results published in PubChem BioAssay (NCATS).
Where “and” joins values, the source holds several entries; their conditions need not be identical. Equal values may be shown once. Results filed as inconclusive are left out. Calls of active or inactive are those of the source. The call rests on the fitted dose curve; in most records, active means well fitted curve in the direction sought with a large enough effect; inconclusive means small, poorly fitted or top-dose-only effect, or another doubt; inactive means no such curve, though single readings can be large; an effect the other way counts as inactive or inconclusive.

How the values were obtained:
[1] = molecular target: Luciferin 4-monooxygenase (Photinus pyralis) (UniProt P08659); assay: Biochemical firefly luciferase enzyme assay for NPC (AID 624030);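 further: purified P. pyralis luciferase at 10 nM with luciferin and ATP substrate; 0% = DMSO and -100% = full luciferase inhibition by PTC124 control; nearly all actives have a fitted effect of over 70% in size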
How it was run: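 Purified P. pyralis luciferase at 10 nM in 50 mM Tris Acetate (final), luminescence read within 5 minutes of enzyme addition to compounds. Activity normalised to PTC124 versus DMSO; concentration-response curves classed by r2, magnitude and activity.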

[2] = molecular target: Glutathione peroxidase 1 (Homo sapiens) (UniProt P07203); assay: Primary qHTS Assay for Inhibitors of Recombinant Selenoprotein Glutathione Peroxidase 1 (GPX1) (AID 1845191); conditions: outcome: dose series up to 48.8 µM unless noted; further: nearly all actives have a fitted effect of over 65% in size; on activity, negative = inhibition: on the % scale 0 is the no-effect control and ±100 the full control effect
How it was run: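 GR-coupled assay: compounds preincubated 30 min at room temperature with GPX1, then reaction started with CHP; final 10 nM GPX1, 1 mM GSH, 0.5 mM CHP, 0.5 mM NADPH, 100 nM GR, 0.01% BSA, pH 7.5 Tris buffer. NADPH fluorescence (340/450 nm) read at 0 and 15 min.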

[3] = molecular target: Phospholipid hydroperoxide glutathione peroxidase GPX4 (Homo sapiens) (UniProt P36969); assay: Primary qHTS Assay for Inhibitors of Recombinant Selenoprotein Glutathione Peroxidase 4 (GPX4) (AID 1845192); conditions: outcome: dose series up to 50 µM unless noted; further: nearly all actives have a fitted effect of over 65% in size
How it was run: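 GR-coupled assay: recombinant GPX4 preincubated 30 min with compound at room temperature; final 200 nM GPX4, 1 mM GSH, 0.5 mM cumene hydroperoxide, 0.5 mM NADPH, 100 nM GR, 0.01% BSA, pH 7.5 Tris. NADPH fluorescence (340/450 nm) read at 0 and 15 min.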

[4] = qHTS profiling for inhibitors of Plasmodium falciparum proliferation (AID 504749);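 further: 0% = DMSO vehicle and full inhibition = artemisinin control; nearly all actives have a fitted effect of over 60% in size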; conditions: P. falciparum in erythrocytes, SYBR Green DNA, 72 h
How it was run: (§1)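 P. falciparum-infected erythrocytes (0.3% parasitemia, 2.5% hematocrit) incubated with compound 72 h at 37 C, 5% CO2. Parasite DNA detected by SYBR Green after lysis, overnight at room temperature; normalised to 0.29 uM artemisinin and DMSO.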

[5] = system: CP191; assay: as above; conditions: P. falciparum in erythrocytes, SYBR Green DNA, 72 h; series mostly up to 12.8 µM
How it was run: as §1

[6] = system: PC49; assay: as above; conditions: P. falciparum in erythrocytes, SYBR Green DNA, 72 h; series mostly up to 12.8 µM
How it was run: as §1

[7] = Viability counterscreen for antagonist of constitutive androstane receptor (CAR) against the NCATS DSHEA and TCM libraries (AID 1794837);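 further: compound exposure lasted 24 h before viability reading; 0% is about no effect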
How it was run: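 Cells: HepG2 line carrying CYP2B6 reporter and hCAR, seeded and attached 5 h. Then pin-transferred test substances plus agonist CITCO at 48 uM final; 24 h incubation; fluorogenic viability reagent, 1 h.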

[8] = Viability counterscreen for agonist of constitutive androstane receptor (CAR) against the NCATS DSHEA and TCM libraries (AID 1794838);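 further: HepG2 cells with CYP2B6 reporter and hCAR plus 0.75 µM PK11195 antagonist; 0% is about no effect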
How it was run: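 Cell health was measured as CellTiter-Fluor signal in HepG2-CYP2B6-hCAR cells treated for 24 h with substances alongside the hCAR antagonist PK11195 (0.75 uM final).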

[9] = HepG2 viability counterscreen (readout 2: ATP content) against the NCATS DSHEA and TCM libraries (AID 1794840); further: 0% is about no effect
How it was run: (§2)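 Same wells read twice: first fluorescence from cleaved GF-AFC substrate (25 uM final, 30 min, 37C) for live-cell protease, then CellTiter-Glo luminescence after 30 min at room temperature for ATP. HepG2 cells were exposed ~24 h to substances.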

[10] = HepG2 viability counterscreen (readout 1: protease activity) against the NCATS DSHEA and TCM libraries (AID 1794841);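 further: cells exposed to compounds for about 24 h before the protease read; 0% is about no effect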
How it was run: as §2

[11] = molecular target: Cytochrome P450 2D6 (Homo sapiens) (UniProt P10635); assay: qHTS for inhibitors of CYP2D6 against the NCATS DSHEA and TCM libraries (AID 1919972); further: on the % scale 0 is the no-effect control and ±100 the full control effect
How it was run: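 Luminescent P450-Glo read-out of CYP2D6 turnover of a luciferin substrate after NADPH-driven reaction of 30-45 min at room temperature. Compounds were first preincubated 15 min with enzyme at titrated concentrations; quinidine was the intraplate control.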

[12] = molecular target: Cytochrome P450 2C19 (Homo sapiens) (UniProt P33261); assay: qHTS for inhibitors of CYP2C19 against the NCATS DSHEA and TCM libraries (AID 1919974);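 further: luminescence from luciferin released by CYP2C19 oxidation of a pro-luciferin substrate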; further: potency means the concentration at half of the fitted maximal effect
How it was run: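 Luminescent P450-Glo format: compounds preincubated 15 min with enzyme and luciferin substrate, reaction run 30-45 min after NADPH regeneration solution. Intraplate controls: ketoconazole for CYP3A4 and CYP2C19, sulfaphenazole for CYP2C9.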

[13] = KB-3-1 P-gp reporter qHTS against the NCATS DSHEA and TCM libraries (AID 1919975); further: 0% is about no effect
How it was run: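 KB-3-1 parental line, 1536-well qHTS: cells seeded, ~4 h attachment, pintool compound addition, ~72 h at 37C, then CellTiter-Glo, 30 min RT, luminescence. Concentration-response format.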

[14] = molecular target: Cytochrome P450 1A2 (Homo sapiens) (UniProt P05177); assay: qHTS for inhibitors of CYPIA2 against the NCATS DSHEA and TCM libraries (AID 1919976); further: potency means the concentration at half of the fitted maximal effect
How it was run: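 Human CYP1A2 with pro-luciferin substrate (typically 100 mM KPO4), 15 min preincubation with compound, then 1x NADPH regeneration for 30-45 min at room temperature in the dark. Luciferin quantified by luciferase luminescence; furafylline intraplate control.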

[15] = qHTS Counterscreen for compound interference against the NCATS DSHEA and TCM libraries (AID 1919978); conditions: firefly luciferase detection reagent interference, luminescence;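 further: compounds preincubated with 1 µM D-luciferin or buffer before detection reagent; % of control where 0% means no effect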
How it was run: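 Compounds, titrated from 19.5 nM to 39.8 uM final, were pinned onto 1 uM D-luciferin or plain 100 mM potassium phosphate. After 15 min at room temperature, luciferin detection reagent was added for 30 min before the luminescence read.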

[16] = Dual reporter qHTS for agonist of Pregnane X Receptor (hPXR) against the NCATS DSHEA and TCM libraries: Fluorescence readout (AID 1920058); further: 0% is about no effect
How it was run: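 hPXR-Luc HepG2 cells, 2000/well in charcoal-stripped serum, attached 5 h, dosed for ~24 h at 37 °C. Fluorescence read is CellTiter-Fluor viability (Ex/Em 405/540 nm); rifampicin positive, tetraoctyl ammonium bromide (92 µM) cytotoxicity controls.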

[17] = molecular target: Nuclear receptor subfamily 1 group I member 2 (Homo sapiens) (UniProt O75469); assay: Dual reporter qHTS for antagonist of Pregnane X Receptor (hPXR) against the NCATS DSHEA and TCM libraries: Luminescence Readout (AID 1920060);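 further: HepG2 cells carrying hPXR luciferase reporter stimulated with rifampicin at 2 µM; 0% is about no effect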
How it was run: (§3)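 HepG2 hPXR-Luc, 2000 cells/well, charcoal-stripped FBS medium; 5 h attach; RIF 2 uM final; 24 h 37C/5% CO2; CellTiter-Fluor 1 h, fluor 405/540; ONE-Glo 30 min RT, lum.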

[18] = Dual reporter qHTS for antagonist of Pregnane X Receptor (hPXR) against the NCATS DSHEA and TCM libraries: Fluorescence Readout (AID 1920061); further: 0% is about no effect
How it was run: as §3

[19] = molecular target: Nuclear receptor subfamily 1 group I member 2 (Homo sapiens) (UniProt O75469); assay: Dual reporter qHTS for agonist of Pregnane X Receptor (hPXR) against the NCATS DSHEA and TCM libraries: Luminescence readout (AID 1920059); further: 0% is about no effect
How it was run: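 hPXR-Luc HepG2 cells, 2000/well in 5% charcoal-stripped FBS medium, attached 5 h, then exposed 24 h at 37C to compounds. Viability by CellTiter-Fluor, then luciferase luminescence with ONE-Glo.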

[20] = molecular target: Cytochrome P450 2D6 (Homo sapiens) (UniProt P10635); assay: qHTS Assay for Inhibitors and Substrates of Cytochrome P450 2D6 (AID 891); further: potency means the concentration at half of the fitted maximal effect; nearly all actives have a fitted effect of over 60% in size
How it was run: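 Human CYP2D6 (5 nM) with 30 uM Luciferin-ME EGE (at Km) in 100 mM KPO4, compound preincubated 10 min, then NADPH regeneration system for 60 min at room temperature. Luciferin read by luminescence; normalized to 1.43 uM quinidine.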

[21] = at 28.7 µM (top of the series), parasite line A
[22] = at 28.7 µM (top of the series), parasite line B
[23] = at 12.8 µM (top of the series), parasite line A

Glutathione peroxidase 1 (Homo sapiens), sequence (P07203 whole entry, looked up): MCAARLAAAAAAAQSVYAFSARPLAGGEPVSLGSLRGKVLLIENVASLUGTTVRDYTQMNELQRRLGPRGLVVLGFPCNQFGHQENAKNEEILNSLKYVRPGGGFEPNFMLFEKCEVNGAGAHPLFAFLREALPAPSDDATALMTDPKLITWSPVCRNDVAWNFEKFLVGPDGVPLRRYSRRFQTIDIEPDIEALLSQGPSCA
Luciferin 4-monooxygenase (Photinus pyralis), sequence (P08659 whole entry, looked up): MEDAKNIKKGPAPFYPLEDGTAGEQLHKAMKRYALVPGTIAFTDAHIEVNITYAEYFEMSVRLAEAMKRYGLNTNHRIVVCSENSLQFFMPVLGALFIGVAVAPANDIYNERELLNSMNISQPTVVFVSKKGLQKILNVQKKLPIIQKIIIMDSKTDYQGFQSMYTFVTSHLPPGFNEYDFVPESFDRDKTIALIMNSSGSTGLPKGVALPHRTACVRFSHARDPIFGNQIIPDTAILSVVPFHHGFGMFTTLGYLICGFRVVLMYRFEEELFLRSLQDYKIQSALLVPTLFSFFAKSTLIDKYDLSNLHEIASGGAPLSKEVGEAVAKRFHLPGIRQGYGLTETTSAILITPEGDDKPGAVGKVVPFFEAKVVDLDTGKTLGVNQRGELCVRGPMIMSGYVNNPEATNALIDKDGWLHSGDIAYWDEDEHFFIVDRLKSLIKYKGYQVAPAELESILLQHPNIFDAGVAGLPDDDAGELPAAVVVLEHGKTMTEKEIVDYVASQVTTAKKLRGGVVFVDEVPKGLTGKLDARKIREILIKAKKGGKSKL
Cytochrome P450 2C19 (Homo sapiens), sequence (P33261 whole entry, looked up): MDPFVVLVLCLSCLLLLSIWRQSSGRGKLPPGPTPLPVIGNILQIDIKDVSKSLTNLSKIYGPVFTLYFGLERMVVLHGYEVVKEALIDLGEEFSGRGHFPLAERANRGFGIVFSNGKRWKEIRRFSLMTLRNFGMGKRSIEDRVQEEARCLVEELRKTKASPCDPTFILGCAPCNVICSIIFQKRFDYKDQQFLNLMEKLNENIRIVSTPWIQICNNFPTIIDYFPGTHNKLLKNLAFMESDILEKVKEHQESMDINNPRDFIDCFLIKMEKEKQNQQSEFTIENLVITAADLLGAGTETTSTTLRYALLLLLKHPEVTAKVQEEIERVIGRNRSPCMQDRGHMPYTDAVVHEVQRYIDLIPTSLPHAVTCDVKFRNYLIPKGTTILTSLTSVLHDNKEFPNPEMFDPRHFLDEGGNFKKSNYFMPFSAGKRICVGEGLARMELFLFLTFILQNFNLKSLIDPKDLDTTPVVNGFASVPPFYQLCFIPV
Cytochrome P450 1A2 (Homo sapiens), sequence (P05177 whole entry, looked up): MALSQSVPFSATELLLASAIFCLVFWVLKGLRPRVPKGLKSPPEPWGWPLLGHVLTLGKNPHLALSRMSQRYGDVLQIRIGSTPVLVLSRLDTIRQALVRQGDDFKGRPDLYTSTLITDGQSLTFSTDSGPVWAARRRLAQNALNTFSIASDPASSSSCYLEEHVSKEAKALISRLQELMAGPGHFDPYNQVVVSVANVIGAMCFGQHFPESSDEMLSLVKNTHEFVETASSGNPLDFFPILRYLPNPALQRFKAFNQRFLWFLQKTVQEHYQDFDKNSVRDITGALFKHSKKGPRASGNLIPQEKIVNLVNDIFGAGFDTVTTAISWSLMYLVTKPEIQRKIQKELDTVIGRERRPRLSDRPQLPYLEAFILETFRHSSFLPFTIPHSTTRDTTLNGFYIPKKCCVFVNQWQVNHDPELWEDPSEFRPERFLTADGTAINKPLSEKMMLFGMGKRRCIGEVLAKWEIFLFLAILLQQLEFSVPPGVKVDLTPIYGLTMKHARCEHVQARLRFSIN
Cytochrome P450 2D6 (Homo sapiens), sequence (P10635 whole entry, looked up): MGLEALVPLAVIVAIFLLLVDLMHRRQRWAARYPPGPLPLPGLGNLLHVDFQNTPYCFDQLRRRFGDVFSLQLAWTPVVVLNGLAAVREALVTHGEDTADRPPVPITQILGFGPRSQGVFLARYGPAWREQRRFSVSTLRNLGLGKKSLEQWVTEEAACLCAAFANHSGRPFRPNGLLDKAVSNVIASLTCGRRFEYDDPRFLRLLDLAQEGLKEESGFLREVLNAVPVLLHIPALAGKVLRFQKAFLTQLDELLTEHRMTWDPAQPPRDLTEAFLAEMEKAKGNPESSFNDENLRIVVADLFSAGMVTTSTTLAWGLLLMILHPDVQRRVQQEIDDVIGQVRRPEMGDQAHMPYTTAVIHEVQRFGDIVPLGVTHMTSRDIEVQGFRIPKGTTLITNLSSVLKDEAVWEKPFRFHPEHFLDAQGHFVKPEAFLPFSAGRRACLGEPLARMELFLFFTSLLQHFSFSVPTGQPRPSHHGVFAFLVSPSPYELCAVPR
Nuclear receptor subfamily 1 group I member 2 (Homo sapiens), sequence (O75469 whole entry, looked up): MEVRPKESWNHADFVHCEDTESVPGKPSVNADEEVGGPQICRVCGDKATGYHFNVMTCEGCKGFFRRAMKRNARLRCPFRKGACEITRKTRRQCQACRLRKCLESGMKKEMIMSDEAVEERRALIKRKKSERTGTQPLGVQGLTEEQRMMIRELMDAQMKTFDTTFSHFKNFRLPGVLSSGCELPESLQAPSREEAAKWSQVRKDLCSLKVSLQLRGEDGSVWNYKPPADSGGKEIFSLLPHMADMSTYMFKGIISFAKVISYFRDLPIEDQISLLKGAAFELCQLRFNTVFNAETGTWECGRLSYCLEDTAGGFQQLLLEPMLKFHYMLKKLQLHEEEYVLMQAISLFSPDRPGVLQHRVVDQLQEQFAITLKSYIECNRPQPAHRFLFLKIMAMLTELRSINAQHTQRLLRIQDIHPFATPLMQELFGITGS
Phospholipid hydroperoxide glutathione peroxidase GPX4 (Homo sapiens), sequence (P36969 whole entry, looked up): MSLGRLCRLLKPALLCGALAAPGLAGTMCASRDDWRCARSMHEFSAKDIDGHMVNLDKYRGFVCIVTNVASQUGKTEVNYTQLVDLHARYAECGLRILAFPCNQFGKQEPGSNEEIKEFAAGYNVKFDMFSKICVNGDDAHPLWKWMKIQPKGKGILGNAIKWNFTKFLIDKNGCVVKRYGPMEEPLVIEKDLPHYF

C[N+](C)(C)CC(O)CC(=O)O (stereo not drawn)
inactive: outcome [1] | outcome [2] | outcome [3] | activity, negative = inhibition [4, 21] 14.7% | activity, negative = inhibition [4, 22] 11.5% | Potency [5] | Potency [6]

O=C(Cc1cccs1)NC1C(=O)N2C(C(=O)[O-])=C(C[n+]3ccccc3)CSC12 (stereo not drawn)
inactive: outcome [1] | outcome [3] | activity, negative = inhibition [4, 21] 4.33% | activity, negative = inhibition [4, 22] -24.5% | Potency [5] | Potency [6]

CC(C)N1CCN(c2ccc(OC[C@@H]3CO[C@@](Cn4cncn4)(c4ccc(Cl)cc4Cl)O3)cc2)CC1
inactive: outcome [1] | outcome [2] | outcome [3] | activity, negative = inhibition [4, 23] 5.81% | Potency [5] | Potency [6]

C#C[C@]1(O)CCC2C3CCC4=C(CCC(=O)C4)C3CC[C@@]21C (stereo partly drawn)
inactive: outcome [2]

C=C[C@](C)(O)CCC=C(C)C
inactive: outcome [7] | outcome [8] | outcome [9] | outcome [10] | Potency [11] | outcome [13] | max response [15] -3.94% | outcome [16] | outcome [17] | outcome [18]
active: Potency [12] 3.55 µM | Potency [14] 3.55 µM

CN1C(CC(=O)c2ccccc2)CCCC1CC(O)c1ccccc1 (stereo not drawn)
inactive: outcome [2] | outcome [3]

NC(Cc1c[nH]c2ccccc12)C(=O)O (stereo not drawn)
active: Potency [12] 3.16 µM | Potency [14] 3.55 µM
inactive: outcome [9] | outcome [10] | Potency [11] | outcome [13] | max response [15] 1.56% | outcome [16] | outcome [19] | outcome [17] | outcome [18]

C=C(C)[C@H]1CC=C(C)C(=O)C1
inactive: outcome [7] | outcome [8] | outcome [9] | outcome [10] | Potency [11] | Potency [12] | outcome [13] | Potency [14] | max response [15] 1.32% | outcome [16] | outcome [19] | outcome [17] | outcome [18]

C[C@@H]1CCC[C@H](C)N1NC(=O)c1ccc(Cl)c(S(N)(=O)=O)c1
inactive: outcome [1] | outcome [2] | outcome [3] | activity, negative = inhibition [4, 23] 12.8% | activity, negative = inhibition ([4]; at 12.8 µM (top of the series), parasite line B) 12% | Potency [5] | Potency [6]

CN(C)Cc1ccccc1-c1nc(N(C)Cc2ccco2)c2ccccc2n1
active: Potency [20] 0.794 µM

CN(C)Cc1ccccc1-c1ccc2ncnc(NCc3ccccc3)c2c1
active: Potency [20] 7.94 µM

CN1[C@@H]2CC[C@H]1CC(OC(=O)[C@@H](O)c1ccccc1)C2 (stereo partly drawn)
inactive: outcome [1] | activity, negative = inhibition [4, 21] -3.65% and -0.465% | activity, negative = inhibition [4, 22] 7.89% and -12.1% | Potency [5] | Potency [6]

Cc1cccc(CNc2ccnc(-c3ccccc3CN(C)C)n2)c1
active: Potency [20] 2.51 µM
